Test results as given in PubChem BioAssay (EPA / NIEHS).
Results filed as inconclusive are left out. Active and inactive are the calls of the source. How the source made its calls: active means hit-call score of the fitted dose curve at least 0.9, where 1 is the maximum; inconclusive means response in the unintended direction; inactive means score below 0.9.

Key:
[1] = target: mouse Cholecystokinin, CCK1 Receptor (CCKA), Cckar (gene 12425) (UniProt O08786); experiment: NVS_GPCR_mCCKAPeripheral: NovaScreen (NVS) G Protein-Coupled Receptor Assay for mouse Cholecystokinin, CCK1 Receptor (CCKA) (AID 2283285)
Sequence of mouse Cholecystokinin, CCK1 Receptor (CCKA), Cckar (gene 12425) (O08786 whole entry, looked up): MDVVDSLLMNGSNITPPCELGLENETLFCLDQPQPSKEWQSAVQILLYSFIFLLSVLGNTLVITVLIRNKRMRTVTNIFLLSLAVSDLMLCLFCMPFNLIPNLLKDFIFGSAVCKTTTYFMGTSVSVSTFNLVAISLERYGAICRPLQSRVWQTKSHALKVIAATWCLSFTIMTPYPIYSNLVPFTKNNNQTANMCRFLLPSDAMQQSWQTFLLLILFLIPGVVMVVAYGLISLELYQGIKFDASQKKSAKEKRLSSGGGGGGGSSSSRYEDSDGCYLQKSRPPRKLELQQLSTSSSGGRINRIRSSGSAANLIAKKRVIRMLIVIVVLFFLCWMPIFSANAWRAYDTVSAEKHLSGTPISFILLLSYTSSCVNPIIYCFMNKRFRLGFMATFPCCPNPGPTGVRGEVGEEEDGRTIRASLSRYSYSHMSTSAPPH
How it was run: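 Chemicals were first screened in duplicate at 25 uM, with those meeting threshold (e.g., 30% inhibition) retested in singleton concentration series to 50 uM maximum. Binding of radioligand to mouse pancreatic membranes was read after 2 h by filtration and scintillation counting.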

[2] = target: rat Serotonin, 5-Hydroxytryptamine Receptor 1 (5HT1), Non-Selective Binding, Htr1a (gene 24473) (UniProt P19327); experiment: NVS_GPCR_r5HT1_NonSelective: NovaScreen (NVS) G Protein-Coupled Receptor Assay for rat Serotonin, 5-Hydroxytryptamine Receptor 1 (5HT1), Non-Selective Binding (AID 2283286)
How it was run: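 Binding of a radioligand to rat cortex membranes is read by filtration and scintillation counting after 1 h. Compounds were screened at 25 uM in duplicate. Actives were then titrated to a top of 50 uM. DMSO is the baseline.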

[3] = target: rat Neurokinin-1 Receptor (NK1), Tacr1 (gene 24807) (UniProt P14600); experiment: NVS_GPCR_rNK1: NovaScreen (NVS) G Protein-Coupled Receptor Assay for rat Neurokinin-1 Receptor (NK1) (AID 2283309)
Sequence of rat Neurokinin-1 Receptor (NK1), Tacr1 (gene 24807) (P14600 whole entry, looked up): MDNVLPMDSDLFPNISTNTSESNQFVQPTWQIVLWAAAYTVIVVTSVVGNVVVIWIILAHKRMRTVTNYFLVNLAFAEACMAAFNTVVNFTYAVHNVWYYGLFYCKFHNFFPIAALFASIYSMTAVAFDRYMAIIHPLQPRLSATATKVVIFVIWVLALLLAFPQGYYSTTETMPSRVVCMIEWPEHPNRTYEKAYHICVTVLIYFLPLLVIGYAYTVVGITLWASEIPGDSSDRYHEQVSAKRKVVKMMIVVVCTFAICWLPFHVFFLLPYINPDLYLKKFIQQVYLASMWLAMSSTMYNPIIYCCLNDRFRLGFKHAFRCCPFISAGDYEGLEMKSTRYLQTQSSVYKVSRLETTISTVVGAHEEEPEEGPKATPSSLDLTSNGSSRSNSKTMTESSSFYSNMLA
How it was run: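 Competitive radioligand binding to NK1 in rat submaxillary membranes, 1 h incubation, filtration and scintillation read-out. Compounds first screened at 25 uM in duplicate, then concentration-response for actives; signal loss relative to DMSO.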

[4] = test system: rat Adrenergic, Alpha 1B Receptor (Adra1B), gene 24173; experiment: NVS_GPCR_rAdra1B: NovaScreen (NVS) G Protein-Coupled Receptor Assay for rat Adrenergic, Alpha 1B Receptor (Adra1B) (AID 2283297)
How it was run: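 Filter-binding radioligand competition on membranes from rat liver, read after 1 h by scintillation counting. Single-concentration duplicate screen at 25 uM, followed by concentration-response on actives, normalised to DMSO.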

[5] = target: human Vasopressin 1A Receptor (V1A), AVPR1A (gene 552) (UniProt P37288); experiment: NVS_GPCR_hV1A: NovaScreen (NVS) G Protein-Coupled Receptor Assay for human Vasopressin 1A Receptor (V1A) (AID 2283284)
Sequence of human Vasopressin 1A Receptor (V1A), AVPR1A (gene 552) (P37288 whole entry, looked up): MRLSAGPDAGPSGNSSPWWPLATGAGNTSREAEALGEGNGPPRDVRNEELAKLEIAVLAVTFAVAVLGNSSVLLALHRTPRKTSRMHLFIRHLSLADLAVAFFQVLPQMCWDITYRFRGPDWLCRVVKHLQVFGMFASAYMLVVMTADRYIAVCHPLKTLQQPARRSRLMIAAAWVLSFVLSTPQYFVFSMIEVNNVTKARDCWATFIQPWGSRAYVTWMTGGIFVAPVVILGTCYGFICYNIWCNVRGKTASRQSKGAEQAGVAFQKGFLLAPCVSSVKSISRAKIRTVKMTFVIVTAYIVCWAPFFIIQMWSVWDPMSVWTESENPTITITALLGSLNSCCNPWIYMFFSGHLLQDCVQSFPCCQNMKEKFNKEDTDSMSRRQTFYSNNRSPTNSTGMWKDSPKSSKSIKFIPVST
How it was run: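 Single-concentration duplicate screen at 25 uM, with concentration-response follow-up (top 50 uM) for actives. The assay measured displacement of a radioligand from human platelet-derived receptor after 1.5 h, detected by filtration and scintillation counting.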

[6] = target: rat Corticotropin Releasing Factor Receptor (CRF), Crhr1 (gene 58959) (UniProt P35353); experiment: NVS_GPCR_rCRF: NovaScreen (NVS) G Protein-Coupled Receptor Assay for rat Corticotropin Releasing Factor Receptor (CRF) (AID 2283300)
How it was run: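 Single-concentration (25 uM, duplicate) radioligand binding on rat cortical membrane preparations, counted by scintillation after 2 h. Activity scored as signal loss relative to DMSO negative control.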

[7] = test system: 5-hydroxytryptamine receptor 2C (pig); experiment: NVS_GPCR_p5HT2C: NovaScreen (NVS) G Protein-Coupled Receptor Assay for pig Serotonin, 5-Hydroxytryptamine Receptor 2C (5HT2C) (AID 2283288)
How it was run: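 Radioligand displacement on membranes from pig choroid plexus, detected by filter scintillation counting after 1 h. Tested first at a single 25 uM in duplicate, then in concentration-response for actives; DMSO served as baseline.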

[8] = target: human Opioid Receptor Mu (Opiate Mu), OPRM1 (gene 4988) (UniProt P35372); experiment: NVS_GPCR_hOpiate_mu: NovaScreen (NVS) G Protein-Coupled Receptor Assay for human Opioid Receptor Mu (Opiate Mu) (AID 2283290);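 further: hits lower bound tracer signal versus DMSO meaning displacement of the ligand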
Sequence of human Opioid Receptor Mu (Opiate Mu), OPRM1 (gene 4988) (P35372 whole entry, looked up): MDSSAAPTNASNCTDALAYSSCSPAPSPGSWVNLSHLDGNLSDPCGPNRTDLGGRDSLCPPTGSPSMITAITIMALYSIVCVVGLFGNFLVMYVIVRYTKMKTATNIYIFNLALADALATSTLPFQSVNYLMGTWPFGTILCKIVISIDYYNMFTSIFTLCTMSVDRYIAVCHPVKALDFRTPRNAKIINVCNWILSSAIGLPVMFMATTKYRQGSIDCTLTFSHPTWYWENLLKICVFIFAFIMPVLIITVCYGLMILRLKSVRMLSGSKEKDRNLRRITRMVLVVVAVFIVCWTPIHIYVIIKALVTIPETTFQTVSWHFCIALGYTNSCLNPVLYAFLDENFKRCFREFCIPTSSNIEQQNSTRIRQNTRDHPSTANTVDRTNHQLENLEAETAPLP
How it was run: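 Radioligand displacement binding on membranes from CHO cells expressing the receptor, 2.5 h after dosing, filter-based scintillation counting; loss of signal vs DMSO baseline. Screened in duplicate at 25 uM, actives then run in concentration series.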

[9] = target: mouse Cholecystokinin, CCK2 Receptor (CCKB), Cckbr (gene 12426) (UniProt P56481); experiment: NVS_GPCR_mCKKBCentral: NovaScreen (NVS) G Protein-Coupled Receptor Assay for mouse Cholecystokinin, CCK2 Receptor (CCKB) (AID 2283293)
Sequence of mouse Cholecystokinin, CCK2 Receptor (CCKB), Cckbr (gene 12426) (P56481 whole entry, looked up): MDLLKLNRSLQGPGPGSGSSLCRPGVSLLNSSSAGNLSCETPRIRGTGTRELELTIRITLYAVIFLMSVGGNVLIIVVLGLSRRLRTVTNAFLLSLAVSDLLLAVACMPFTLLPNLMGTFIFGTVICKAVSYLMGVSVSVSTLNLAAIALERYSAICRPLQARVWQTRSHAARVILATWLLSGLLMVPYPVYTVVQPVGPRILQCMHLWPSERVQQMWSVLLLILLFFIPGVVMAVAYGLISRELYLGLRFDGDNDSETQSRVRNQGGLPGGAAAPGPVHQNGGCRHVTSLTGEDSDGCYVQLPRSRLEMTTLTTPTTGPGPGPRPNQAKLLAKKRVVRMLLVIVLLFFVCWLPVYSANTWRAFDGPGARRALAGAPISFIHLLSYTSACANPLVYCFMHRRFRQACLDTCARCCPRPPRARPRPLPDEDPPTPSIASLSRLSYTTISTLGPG
How it was run: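 Mouse forebrain membrane preparation incubated 2 h with chemical and radioligand; bound radioactivity counted after filtration. Single-concentration duplicate screen at 25 uM, then concentration series to 50 uM max for hits, DMSO as baseline.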

[10] = target: guinea pig Serotonin, 5-Hydroxytryptamine Receptor 4 (5HT4), HTR4 (gene 100135548) (UniProt O70528); experiment: NVS_GPCR_g5HT4: NovaScreen (NVS) G Protein-Coupled Receptor Assay for guinea pig Serotonin, 5-Hydroxytryptamine Receptor 4 (5HT4) (AID 2283294)
Sequence of guinea pig Serotonin, 5-Hydroxytryptamine Receptor 4 (5HT4), HTR4 (gene 100135548) (O70528 whole entry, looked up): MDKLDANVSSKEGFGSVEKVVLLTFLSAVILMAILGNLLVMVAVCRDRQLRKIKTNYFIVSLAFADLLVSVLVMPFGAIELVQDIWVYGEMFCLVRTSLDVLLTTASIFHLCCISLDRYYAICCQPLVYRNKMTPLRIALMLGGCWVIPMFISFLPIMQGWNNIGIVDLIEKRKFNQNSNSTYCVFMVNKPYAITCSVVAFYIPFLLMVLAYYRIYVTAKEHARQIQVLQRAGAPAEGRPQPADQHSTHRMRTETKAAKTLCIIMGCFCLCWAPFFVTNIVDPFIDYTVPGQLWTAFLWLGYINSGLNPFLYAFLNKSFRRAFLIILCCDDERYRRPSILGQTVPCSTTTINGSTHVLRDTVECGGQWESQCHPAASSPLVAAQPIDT
How it was run: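 Compounds first screened in duplicate at 25 uM, actives followed up in concentration series. Binding measured as displacement of specific radioligand from guinea pig striatal membranes, 1 h, filter-based scintillation read-out versus DMSO baseline.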

[11] = test system: guinea pig Atrionatriuretic Peptide Receptor A (ANPA), gene 100135578; experiment: NVS_GPCR_gANPA: NovaScreen (NVS) G Protein-Coupled Receptor Assay for guinea pig Atrionatriuretic Peptide Receptor A (ANPA) (AID 2283291)
How it was run: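 Displacement of specific radioligand from guinea pig cerebellum membranes was read by scintillation after 1 h. A duplicate single-point screen at 25 uM was followed by a concentration series up to 50 uM, analysed relative to DMSO.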

[12] = target: rat Adrenergic, Alpha 1, Non-selective Receptor (Adra1), Adra1a (gene 29412) (UniProt P43140); experiment: NVS_GPCR_rAdra1_NonSelective: NovaScreen (NVS) G Protein-Coupled Receptor Assay for rat Adrenergic, Alpha 1, Non-selective Receptor (Adra1) (AID 2283289)
Sequence of rat Adrenergic, Alpha 1, Non-selective Receptor (Adra1), Adra1a (gene 29412) (P43140 whole entry, looked up): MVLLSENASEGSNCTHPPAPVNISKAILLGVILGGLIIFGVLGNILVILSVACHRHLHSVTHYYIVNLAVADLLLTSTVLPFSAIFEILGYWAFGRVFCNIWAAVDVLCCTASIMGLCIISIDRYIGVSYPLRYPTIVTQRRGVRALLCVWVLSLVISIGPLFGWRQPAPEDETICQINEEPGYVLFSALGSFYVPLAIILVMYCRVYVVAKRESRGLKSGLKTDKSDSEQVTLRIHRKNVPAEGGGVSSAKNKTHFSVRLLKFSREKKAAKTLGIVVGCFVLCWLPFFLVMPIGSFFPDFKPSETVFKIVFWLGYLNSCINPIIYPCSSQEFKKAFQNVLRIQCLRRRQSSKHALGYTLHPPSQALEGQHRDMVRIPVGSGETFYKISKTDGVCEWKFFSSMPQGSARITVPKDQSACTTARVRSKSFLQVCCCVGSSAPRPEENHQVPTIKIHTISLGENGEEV
How it was run: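 Chemicals first screened in duplicate at 25 uM, then actives tested in concentration series up to 50 uM. Binding measured as displacement of radioligand from rat forebrain membrane receptors, 1 h, filtration with scintillation readout; DMSO baseline.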

[13] = target: rat Adrenergic Receptor, Beta (Adrb), Non-selective Binding, Adrb1 (gene 24925) (UniProt P18090); experiment: NVS_GPCR_rAdrb_NonSelective: NovaScreen (NVS) G Protein-Coupled Receptor Assay for rat Adrenergic Receptor, Beta (Adrb), Non-selective Binding (AID 2283298)
Sequence of rat Adrenergic Receptor, Beta (Adrb), Non-selective Binding, Adrb1 (gene 24925) (P18090 whole entry, looked up): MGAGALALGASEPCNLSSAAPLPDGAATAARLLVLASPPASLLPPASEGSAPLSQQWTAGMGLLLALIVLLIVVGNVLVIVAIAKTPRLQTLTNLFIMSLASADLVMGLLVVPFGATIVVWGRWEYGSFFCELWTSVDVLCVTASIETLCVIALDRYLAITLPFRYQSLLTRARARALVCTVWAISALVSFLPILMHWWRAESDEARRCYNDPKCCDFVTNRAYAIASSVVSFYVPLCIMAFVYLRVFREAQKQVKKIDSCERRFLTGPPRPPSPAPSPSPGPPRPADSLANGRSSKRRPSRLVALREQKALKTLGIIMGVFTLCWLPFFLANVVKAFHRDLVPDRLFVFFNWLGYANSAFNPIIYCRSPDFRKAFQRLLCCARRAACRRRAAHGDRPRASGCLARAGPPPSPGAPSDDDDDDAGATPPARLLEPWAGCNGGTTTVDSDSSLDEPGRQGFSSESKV
How it was run: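 Rat cortical membranes incubated 1 h with beta-adrenergic radioligand and test chemical; bound ligand measured by filtration and scintillation counting. Screen at 25 uM duplicate, then concentration series with 50 uM maximum; loss of signal versus DMSO.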

[14] = target: guinea pig Bradykinin Receptor B2 (BK2), BDKRB2 (gene 100135486) (UniProt O70526); experiment: NVS_GPCR_gBK2: NovaScreen (NVS) G Protein-Coupled Receptor Assay for guinea pig Bradykinin Receptor B2 (BK2) (AID 2283292)
Sequence of guinea pig Bradykinin Receptor B2 (BK2), BDKRB2 (gene 100135486) (O70526 whole entry, looked up): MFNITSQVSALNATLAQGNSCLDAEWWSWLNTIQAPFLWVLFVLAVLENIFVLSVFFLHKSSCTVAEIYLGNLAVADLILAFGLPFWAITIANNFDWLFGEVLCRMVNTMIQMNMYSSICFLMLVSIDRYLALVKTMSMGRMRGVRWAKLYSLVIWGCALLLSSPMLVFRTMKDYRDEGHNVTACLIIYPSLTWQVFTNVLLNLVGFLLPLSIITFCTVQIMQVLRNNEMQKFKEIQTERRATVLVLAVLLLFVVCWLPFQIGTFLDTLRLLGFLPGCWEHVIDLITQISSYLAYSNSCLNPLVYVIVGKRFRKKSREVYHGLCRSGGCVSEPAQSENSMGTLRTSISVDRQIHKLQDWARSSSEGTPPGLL
How it was run: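 Guinea pig ileum membrane preparation incubated 1 h with radioligand and test chemical; bound counts measured after filtration. Primary duplicate screening at 25 uM, then singleton concentration series with a 50 uM top dose; DMSO as baseline.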

[15] = target: rat Gamma-Aminobutyric Acid Type B Receptor (GABBR), Gabbr1 (gene 81657) (UniProt Q9Z0U4); experiment: NVS_GPCR_rGABBR: NovaScreen (NVS) G Protein-Coupled Receptor Assay for rat Gamma-Aminobutyric Acid Type B Receptor (GABBR) (AID 2283301)
How it was run: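 Rat cortical membrane preparation, competitive radioligand binding for 1 h with filtration and scintillation readout. Actives from duplicate single-point 25 uM screening proceeded to concentration series with 50 uM top concentration.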

[16] = target: rat Histamine Receptor (H3), Hrh3 (gene 85268) (UniProt Q9QYN8); experiment: NVS_GPCR_rH3: NovaScreen (NVS) G Protein-Coupled Receptor Assay for rat Histamine Receptor (H3) (AID 2283303)
Sequence of rat Histamine Receptor (H3), Hrh3 (gene 85268) (Q9QYN8 whole entry, looked up): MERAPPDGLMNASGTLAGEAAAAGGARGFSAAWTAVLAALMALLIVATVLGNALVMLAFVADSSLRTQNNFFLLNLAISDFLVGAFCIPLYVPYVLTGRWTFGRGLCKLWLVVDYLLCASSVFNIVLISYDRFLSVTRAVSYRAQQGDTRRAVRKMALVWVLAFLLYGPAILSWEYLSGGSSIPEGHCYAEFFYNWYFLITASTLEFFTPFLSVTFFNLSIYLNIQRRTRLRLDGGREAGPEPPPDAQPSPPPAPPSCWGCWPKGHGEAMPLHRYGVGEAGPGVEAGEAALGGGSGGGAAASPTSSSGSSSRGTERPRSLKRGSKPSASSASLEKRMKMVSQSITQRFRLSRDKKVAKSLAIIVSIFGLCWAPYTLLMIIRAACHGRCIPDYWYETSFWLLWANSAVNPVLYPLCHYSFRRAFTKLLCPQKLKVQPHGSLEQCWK
How it was run: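 Filter-binding radioligand competition on rat forebrain membranes, 1 h incubation; compounds screened at 25 µM in duplicate and followed in concentration series to 50 µM, loss of bound signal vs DMSO.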

Adra2b (gene 24174) = Adra2b (gene 24174) (UniProt P19328); experiment: NVS_GPCR_rmAdra2B: NovaScreen (NVS) G Protein-Coupled Receptor Assay for hybird cells Adrenergic, Alpha 2B Receptor (Adra2B) (AID 2283306)
Sequence of Adra2b (gene 24174) (P19328 whole entry, looked up): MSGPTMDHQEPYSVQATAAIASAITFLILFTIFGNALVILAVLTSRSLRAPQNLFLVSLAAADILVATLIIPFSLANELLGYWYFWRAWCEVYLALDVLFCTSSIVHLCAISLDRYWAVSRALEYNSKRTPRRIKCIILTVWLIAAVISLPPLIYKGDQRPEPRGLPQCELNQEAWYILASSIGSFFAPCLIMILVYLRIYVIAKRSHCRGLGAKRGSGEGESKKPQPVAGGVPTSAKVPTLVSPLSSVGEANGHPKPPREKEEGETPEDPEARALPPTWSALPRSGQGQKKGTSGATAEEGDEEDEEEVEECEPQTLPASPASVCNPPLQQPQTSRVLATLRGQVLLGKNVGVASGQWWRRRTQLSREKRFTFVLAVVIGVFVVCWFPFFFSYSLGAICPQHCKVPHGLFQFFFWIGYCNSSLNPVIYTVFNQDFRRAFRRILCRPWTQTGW
How it was run: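 Compounds screened first at 25 uM in duplicate, with actives followed up in concentration-response; specific radioligand displacement from hybrid neuroglioma/blastoma cell membrane preparations measured by filter scintillation counting after 1 h, normalized to DMSO.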

Cc1cc2c3c(c1)C(c1ccccc1)=N[C@@H](NC(=O)c1ccncc1)C(=O)N3CC2
AC50 [1]: 19.9 µM (active)
AC50 [2]: 6.17 µM (active)
outcome [3]: inactive

Nc1ccc(-c2ccc(N)cc2)cc1
outcome [4]: inactive

Oc1c(Cl)c(Cl)c(Cl)c(Cl)c1Cl
outcome [5]: inactive

CC(c1ccc(O)cc1)(c1ccc(O)cc1)c1ccc(O)cc1
outcome [6]: inactive

CC(C)(c1ccccc1)c1ccc(O)cc1
AC50 [1]: 18.2 µM (active)
AC50 [7]: 17.9 µM (active)
AC50 [8]: 11.8 µM (active)
AC50 [9]: 18.5 µM (active)
AC50 [10]: 23.7 µM (active)

O=S(=O)(O)C(F)(F)C(F)(F)C(F)(F)C(F)(F)C(F)(F)C(F)(F)F
outcome [11]: inactive

NS(=O)(=O)C(F)(F)C(F)(F)C(F)(F)C(F)(F)C(F)(F)C(F)(F)C(F)(F)C(F)(F)F
outcome [8]: inactive
outcome [11]: inactive

COc1ccc(O)c(C(C)(C)C)c1
AC50 [7]: 13.2 µM (active)
outcome [12]: inactive
outcome [9]: inactive
AC50 [10]: 18.8 µM (active)

Cc1cc(-c2ccc(N)c(C)c2)ccc1N
outcome [13]: inactive

CC(C)C(=O)OCC(C)(C)C(OC(=O)C(C)C)C(C)C (stereo not drawn)
outcome [14]: inactive

C[C@]12CCC(=O)C=C1CC[C@@H]1[C@@H]2CC[C@@]2(C)[C@H]1CC[C@]2(C)O
outcome [8]: inactive

Cc1ccc(O)c(C)c1
AC50 [5]: 0.12 µM (active)
outcome [7]: inactive
outcome [14]: inactive

CC1=C2C[C@H]3[C@@H](CC=C4C[C@@H](O)CC[C@@]43C)[C@@H]2CC[C@]12O[C@@H]1C[C@H](C)CN[C@H]1[C@H]2C
outcome [10]: inactive
outcome [4]: inactive

N#Cc1ccc(N(CC(N)=O)CC(F)(F)F)cc1C(F)(F)F
outcome [5]: inactive

O=C(N[C@H]1CN2CCC1CC2)c1cc2ccoc2cn1
AC50 [10]: 16.4 µM (active)
AC50 [4]: 11 µM (active)
outcome [13]: inactive
outcome [15]: inactive
AC50 [16]: 1.75 µM (active)
AC50 (Adra2b (gene 24174)): 16.4 µM (active)
